Experimental data: the supplement of paper PMC6555819

Key:
Experiment in all cases: PBM binding z-score (relative to random genomic background probes); higher = stronger binding; sequences stand for … in GC…GCGATTGACAGCGTAGAATGAAGG
[1] = tested on: PPARg:RXRa DBDmut IVT, anti-RXR (DBD mutation: RXRa K156A/R161A, NR concentration 270 nM, RXRa partner concentration 90 nM)
Summary of the method: (§1)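 Binding z-scores were set against random background probes. The data came from custom Agilent 4×180K protein-binding microarrays carrying double-stranded probes with 34-nt variable regions, incubated 1 h with ligand-free nuclear receptor dimers. Partner-specific antibodies detected binding, and scanned fluorescence was regression-normalized.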

[2] = tested on: PPARg:RXRa IVT, anti-PPARg (NR concentration 270 nM, RXRa partner concentration 90 nM)
Summary of the method: as §1

[3] = tested on: PPARg DBDmut:RXRa IVT, anti-PPARg (DBD mutation: PPARg1 K132A/R137A, NR concentration 270 nM, RXRa partner concentration 90 nM)
Summary of the method: as §1

[4] = tested on: PPARg DBDmut IVT, anti-PPARg (DBD mutation: PPARg1 K132A/R137A, NR concentration 270 nM)
Summary of the method: as §1

[5] = tested on: PPARg homodimer (NR concentration 180 nM)
Summary of the method: as §1

[6] = tested on: PXR:RXRa (NR concentration 270 nM, RXRa partner concentration 90 nM)
Summary of the method: as §1

[7] = tested on: PXR homodimer (NR concentration 270 nM)
Summary of the method: as §1

[8] = tested on: RARa:RXR (NR concentration 270 nM, RXRa partner concentration 90 nM)
Summary of the method: as §1

[9] = tested on: RARa homodimer (NR concentration 270 nM)
Summary of the method: as §1

[10] = tested on: RARb:RXRa (NR concentration 270 nM, RXRa partner concentration 90 nM)
Summary of the method: as §1

[11] = tested on: RARb homodimer (NR concentration 270 nM)
Summary of the method: as §1

[12] = tested on: RARg:RXRa (NR concentration 270 nM, RXRa partner concentration 90 nM)
Summary of the method: as §1

[13] = tested on: RARg homodimer (NR concentration 270 nM)
Summary of the method: as §1

[14] = tested on: RXRa DBDmut IVT, anti-RXR (DBD mutation: RXRa K156A/R161A, NR concentration 90 nM)
Summary of the method: as §1

[15] = tested on: RXRa homodimer (NR concentration 180 nM)
Summary of the method: as §1

[16] = tested on: THRa:RXRa (NR concentration 90 nM, RXRa partner concentration 90 nM)
Summary of the method: as §1

[17] = tested on: THRa homodimer (NR concentration 90 nM)
Summary of the method: as §1

[18] = tested on: VDR homodimer (NR concentration 270 nM)
Summary of the method: as §1

Sequence | PBM binding z-score [1] | PBM binding z-score [2] | PBM binding z-score [3] | PBM binding z-score [4] | PBM binding z-score [5] | PBM binding z-score [6] | PBM binding z-score [7] | PBM binding z-score [8] | PBM binding z-score [9] | PBM binding z-score [10] | PBM binding z-score [11] | PBM binding z-score [12] | PBM binding z-score [13] | PBM binding z-score [14] | PBM binding z-score [15] | PBM binding z-score [16] | PBM binding z-score [17] | PBM binding z-score [18]
TAGCCTTGGTCATGCGGGCCAGTATAGTGTCGGC | -0.432 | 0.0959 | -0.481 | -0.0984 | -1.18 | -0.758 | -1.18 | -0.757 | -1.23 | 0.534 | -0.234 | -0.0381 | 0.129 | -1.52 | -0.29 | -0.715 | -0.902 | -0.904
TGAATGGGGTTAAAGATCAGGGAACGTGGCGTCG | 2.89 | 3.96 | 1.84 | 2.48 | 2.38 | 3.45 | 1.64 | 5 | 1.66 | 2.43 | 1.49 | 3.19 | 1.53 | 1.95 | 6 | 2.88 | 1.23 | 1.58
TCATATAGGTAAAGGCTAGGTGAAAGTCCGATCT | 3.97 | 3.25 | 0.56 | 1.28 | 0.619 | 0.508 | 0.058 | 1.09 | 1.15 | 0.844 | 0.981 | 0.769 | 0.425 | 1.27 | 0.971 | 1.3 | 0.205 | 0.0425
ATCGAAAGGTCGTGAGGGGAGTATACAGAAAGGC | 0.526 | 2.01 | 1.57 | 0.649 | 2.22 | 2.99 | 0.725 | 3.78 | 0.753 | 4.03 | 2.78 | 4.4 | 3.89 | 1.72 | 5.16 | 2.72 | 0.843 | 1.42
TTTACAGGGTCAAAGGCCAGAGTACGAATGTCGA | 3.26 | 5.18 | 1.93 | 1.36 | 1.8 | 4.41 | 0.247 | 6 | 1.16 | 4.52 | 3.46 | 5.91 | 5.11 | 3.13 | 6.94 | 3.63 | 0.893 | 2.97
TCTTGTAGATCAACAGAGGTTAAGAAAGTGCGCT | 1.7 | 0.862 | 0.181 | 0.408 | 0.896 | 3.06 | 0.45 | 1.95 | 0.0806 | 1.18 | 1.45 | 0.848 | 0.565 | 0.665 | 1.68 | 2.55 | -0.186 | 0.274
CTACCAAGGTGAACAAGGTCGTTGAGTACTATTC | 2.21 | 2.45 | -0.822 | -0.624 | 0.759 | 3.07 | 6.86 | 2.48 | 0.402 | 2.24 | 2.27 | 1.92 | 1.43 | 1.64 | 2.39 | 3.28 | 1.83 | 3.27
CGTCCAAGGTCAATGCTAGGTCTGTGAAAGCATT | 3.09 | 3.37 | 0.249 | 0.0297 | 2.17 | 3.74 | 0.712 | 3.88 | 0.767 | 5 | 3.89 | 5.81 | 6.03 | 3.79 | 4.4 | 3.78 | 2.25 | 2.69
AGTCAAAGTTCACTAGTTAACGTAAGATTCAGCT | 0.662 | 2.31 | 1.15 | 0.981 | 2.52 | 4.28 | 3.24 | 2.94 | 1.15 | 4.76 | 3.6 | 4.87 | 5.57 | 4.26 | 3.7 | 1.45 | -0.514 | 4.04
ATCGAAAGGTTGACGAGGTGAGTATACACCGTTT | 0.0825 | 1.03 | 0.76 | 1.04 | 0.684 | 0.914 | 0.374 | 1.25 | 0.63 | 1.79 | 1.28 | 1.47 | 1.51 | 0.0329 | 1.65 | 2.62 | 0.747 | 0.362
GCTTGTAGATCCAGGTTAAGAAAGACTAAGCTAA | 1.08 | 0.859 | 0.236 | -0.304 | 0.202 | -0.27 | -0.237 | 0.118 | 0.241 | 0.0746 | -0.153 | -0.172 | -0.0642 | -0.00816 | -0.0609 | 0.485 | -0.162 | -0.0555
GCTATTAGTTGAAAGGGCTACCGAATGATTCTCG | 0.511 | -0.182 | -0.304 | 0.104 | 0.707 | -0.465 | -0.174 | -0.0219 | 0.6 | 0.408 | 0.228 | -0.023 | 0.197 | 0.703 | 0.0628 | -0.589 | -0.623 | -0.485
TGAATGAGGTTATAAGATCAGGTAACGTTGCAAA | 1.19 | 1.74 | 0.858 | 0.555 | 0.252 | 0.996 | 0.0498 | 1.59 | 0.49 | 1.12 | 0.391 | 1.41 | 1.13 | 0.758 | 1.87 | 2.61 | 1.06 | 0.507
GCTCGGAGGACATGGTCAGAGCTTTGTCCGTAGA | -0.304 | -0.659 | -2.23 | -2.05 | -2.26 | -0.77 | -0.911 | -0.833 | -1.56 | 0.679 | 0.143 | -0.271 | 0.158 | -0.383 | -0.444 | 0.524 | -0.306 | -0.849
CCTAGTTGGTCAAGGTCACACTCGCTATAGGTAC | 2.46 | 3.35 | 0.792 | 0.878 | 3.44 | 3.95 | 2.21 | 4.18 | 2.57 | 3.85 | 4.05 | 4.19 | 4.5 | 2.44 | 3.96 | 3.92 | 4.03 | 3.42
AGTCAAAGTTCGTCTAGGTAACGTAAGATATGCT | -0.0534 | 1.36 | 0.664 | 0.773 | 1.41 | 1.99 | 1.83 | 1.34 | 0.143 | 2.54 | 1.35 | 1.99 | 2.11 | 3.25 | 1.39 | 1.97 | 0.129 | 2.49
